One assay deals with C13orf33. Kind of assay: pooled miR-30 sensor sort-seq; sequence = guide strand. The conditions noted are these: shRNA.
The sequence TATCTGTCTTCTTATCTTGGGG yielded a sensor-assay potency score (higher = more potent) of -0.395.

For the sequence TAACTTTCTCCAATCACTGAGG, the sensor-assay potency score (higher = more potent) was -0.682.

For TTGATGTAGCTGCTGAGGCGGT, the sensor-assay potency score (higher = more potent) was -0.889.

For the sequence TTAATAAAGAACAACATTGGTT, the sensor-assay potency score (higher = more potent) is -0.331.

As for TAATAAAGAACAACATTGGTTT, the sensor-assay potency score (higher = more potent) is -0.342.

Regarding TAATCGTCTCCTTCTTTTCTGG, the sensor-assay potency score (higher = more potent) is -0.326.

Turning to TTACACTGAACTTTCGGTCAGA, the sensor-assay potency score (higher = more potent) was determined as 0.151.

In a further assay the target is C14orf105. The assay is described as above. The settings on record: shRNA.
On to TTCCATACCAGTTTTCTTGTAA, for which the sensor-assay potency score (higher = more potent) amounted to 0.252.

For the sequence TTCTTTTCTAGTACCTGCTTTG, the sensor-assay potency score (higher = more potent) was -0.834.

Consider TTTCTAGTACCTGCTTTGCTTT, for which the sensor-assay potency score (higher = more potent) was -0.906.

The sequence TTCCTGAAGTAATTACTCGTGG had a sensor-assay potency score (higher = more potent) of -0.0565.

Regarding TTTCTTTTCTAGTACCTGCTTT, the sensor-assay potency score (higher = more potent) is -0.0807.

On to TTGCTTATTAATTCTTGCCTCT, for which the sensor-assay potency score (higher = more potent) was -0.134.

As for TTTGCTTTGTGCATTGTCCTGG, the sensor-assay potency score (higher = more potent) was determined as 0.729.

Consider TTTTCTTTAACTCCATTTGGGC, for which the sensor-assay potency score (higher = more potent) is -0.637.

Consider TTGCTTTGTGCATTGTCCTGGC, for which the sensor-assay potency score (higher = more potent) was found to be 0.239.

The sequence TTTGCTTATTAATTCTTGCCTC registered a sensor-assay potency score (higher = more potent) of 0.114.

Turning to TTAATAATACTTGTTTCTCTGT, the sensor-assay potency score (higher = more potent) was -0.864.

The sequence TTGAATGCAAAGTCCACACGGC had a sensor-assay potency score (higher = more potent) of 0.351.

Another assay deals with C14orf109. The description is as above. The conditions noted are these: shRNA.
The sequence AAAAATAACTGTCCACACCCAA had a sensor-assay potency score (higher = more potent) of -0.714.

TACAATCCCACTCCAATCCATC displayed a sensor-assay potency score (higher = more potent) of -0.538.

TTCATCATTCTCCATGCTCTGT yielded a sensor-assay potency score (higher = more potent) of -0.667.

Take TAACTGCCAAGCATATAGGGAT: the sensor-assay potency score (higher = more potent) is -0.363.

Regarding TTCAAGGAGTGTGTCCATGTGG, the sensor-assay potency score (higher = more potent) is -0.159.

For the sequence TTGCAAATAACTGCCAAGCATA, the sensor-assay potency score (higher = more potent) is -1.38.

ATAGGAACAAAAACATCTGTAA returned a sensor-assay potency score (higher = more potent) of -0.255.

AAACATAGTAAAATGCTGCTGC yielded a sensor-assay potency score (higher = more potent) of 0.701.

Sequence TTAAAGAGTCACTCAGCTCTGA returned a sensor-assay potency score (higher = more potent) of 0.487.

AAAATAACTGTCCACACCCAAA gave a sensor-assay potency score (higher = more potent) of -1.6.

ATAACTGCCAAGCATATAGGGA showed a sensor-assay potency score (higher = more potent) of -0.701.

In the case of ATGCTCTGTGCAATGGTCCCGA, the sensor-assay potency score (higher = more potent) was -0.872.

Another assay has as its target C14orf149. Described as above. The conditions noted are these: shRNA.
In the case of TCATCTTCTATTATAAAGCTTG, the sensor-assay potency score (higher = more potent) is -0.499.

Sequence TAATTTAGAGAAAACAGTCCTT registered a sensor-assay potency score (higher = more potent) of 0.523.

With TCTATTATAAAGCTTGCTGTAC, the sensor-assay potency score (higher = more potent) is -0.349.

Regarding TCTTCTATTATAAAGCTTGCTG, the sensor-assay potency score (higher = more potent) is -0.472.

TTATAAAGCTTGCTGTACCCGT came in with a sensor-assay potency score (higher = more potent) of 0.0873.

Consider TTCCCTGTGAATACTGAGCCAG, for which the sensor-assay potency score (higher = more potent) is -0.697.

As to TAAAATCACCACATTTCGCTTC, the sensor-assay potency score (higher = more potent) turned out to be 0.352.

The sequence ATGTCCAGGAACATCCACCATG yielded a sensor-assay potency score (higher = more potent) of -1.62.

As to TAAACTGAGCTTTCACTGCCTC, the sensor-assay potency score (higher = more potent) was -0.0059.

These data come from the OligoGym collection.
Further: reference of the scale not given here.
